SRC3 TRFRET art – counter-screen for PPARgamma SRC-3 recruitment agonists: TR-FRET artefact; AID 1048; 0.39% of 99,000 active; TR-FRET ratio at 8 µM; PPARgamma/SRC-3 format; hits give high values
SRC1 TRFRET art – TR-FRET artefact, counter-screen to PPARgamma/SRC-1 agonist assay; TR-FRET detection artefact counter-screen, emission ratio; hits give high values; TR-FRET ratio at 8 µM; 0.34% of 99,000 active; AID 1051; in the data active means TR-FRET ratio above about 2300
PPARg SRC-3 ag – agonists of human PPARgamma SRC-3 coactivator recruitment; AID 731; 0.26% of 200,000 active; biochemical PPARgamma/SRC-3 coactivator recruitment assay; activation, % at 8 µM; in the data active means activation above about 23%;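 further: 0% = DMSO and 100% = reference agonist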
Target sequence (P37231 whole entry, looked up): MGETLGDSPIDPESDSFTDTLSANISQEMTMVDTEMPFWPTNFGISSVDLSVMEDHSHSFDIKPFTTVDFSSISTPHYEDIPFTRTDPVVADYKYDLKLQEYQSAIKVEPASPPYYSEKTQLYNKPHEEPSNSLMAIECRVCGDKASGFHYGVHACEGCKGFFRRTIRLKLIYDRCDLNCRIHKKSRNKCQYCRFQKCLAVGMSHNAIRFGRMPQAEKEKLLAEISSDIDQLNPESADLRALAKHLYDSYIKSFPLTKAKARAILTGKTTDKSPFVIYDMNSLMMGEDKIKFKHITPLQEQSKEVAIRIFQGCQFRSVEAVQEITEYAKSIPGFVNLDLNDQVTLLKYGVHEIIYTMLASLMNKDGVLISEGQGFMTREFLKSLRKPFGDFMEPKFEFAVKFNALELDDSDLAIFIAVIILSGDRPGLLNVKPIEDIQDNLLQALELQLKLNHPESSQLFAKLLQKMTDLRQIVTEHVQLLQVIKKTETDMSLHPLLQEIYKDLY
PPARg SRC-1 ag – promotes SRC-1 coactivator recruitment by human PPARgamma | P37231 | PPARgamma-SRC-1 coactivator recruitment biochemical assay | activation, % at 8 µM | 0.41% of 200,000 active | AID 631; in the data active means activation above about 19%;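 further: 0% = DMSO and 100% = reference agonist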
PPARg SRC-2 ag – promotes SRC-2 coactivator recruitment by human PPARgamma; P37231; 0.34% of 200,000 active; PPARgamma LBD-SRC-2 recruitment, biochemical; activation, % at 8 µM; in the data active means activation above about 22%;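 further: 0% = vehicle and 100% = reference agonist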
SRC2 TRFRET art – flags TR-FRET format artefacts in PPARgamma SRC-2 recruitment agonist screen | TR-FRET artefact counter-screen; hits give high values | TR-FRET ratio at 8 µM | 0.4% of 200,000 active
* = called active by the depositor; . = no result shown. The list is not random: actives were taken first. Their share in the collection is about 0.9%. Unless noted, no stated cut-off is given here; in the data, active means TR-FRET ratio above about 2000; inactive means the rest.

SMILES	SRC3 TRFRET art	SRC1 TRFRET art	PPARg SRC-3 ag	PPARg SRC-1 ag	PPARg SRC-2 ag	SRC2 TRFRET art
CC(C)Cc1nc2sc3c(NCc4ccco4)ncnc3c2c2c1COC(C)(C)C2	.	.	2.1	4.1	105.8*	4130*
COc1cc(C(=O)Nc2nnc(CC(=O)N3CCOCC3)s2)cc(OC)c1OC	.	.	-6.8	3.5	-3.5	1308
CN(C)S(=O)(=O)c1cccc(NC(=O)c2cc(-c3cccs3)nn2-c2cccc(Cl)c2)c1	2416*	2166	8.5	10.9	8.8	2193*
O=c1c(/C=N/OCc2ccc(Cl)cc2Cl)c[nH]n1-c1cccc(Cl)n1	1602	1942	-0.5	8.3	-1.8	2085*
N#Cc1c(-c2ccccc2)cc(-c2ccccc2)nc1SCc1nnc(-c2ccccc2)o1	.	.	-3.6	86.2*	4.0	1373
CN=C1CC(SC)=C1c1ccc(C)cc1	.	.	-1.6	10.1	23.6*	1559
CCn1cc(CNCc2cn(C)nc2-c2ccc(C3CCCCC3)cc2)cn1	1641	1896	0.5	22.4*	2.7	1699
CCOC(=O)Cn1c(=NC(=O)c2cc(-c3cccs3)nc3ccccc23)sc2cc(S(N)(=O)=O)ccc21	2342*	1942	6.5	10.8	6.7	1552
Clc1ccc(-c2ccc(-c3nn4c(-c5ccco5)nnc4s3)o2)cc1	.	.	-6.5	9.7	4.6	1589
Cc1cc(N2C(=O)C(O)=C(C(=O)c3ccco3)C2c2ccc(O)cc2)no1 (configuration not stated)	.	.	-10.7	0.3	7.7	1340
CCOc1ccc(NC(=S)Nc2ccc3nsnc3c2)cc1	2027	2443*	13.1	14.7	8.7	1676
O=C(OCc1ccccc1)C1CCCN1C(=O)c1ccccc1[N+](=O)[O-] (configuration not stated)	.	.	7.4	2.3	7.4	1505
CCC(=O)Nc1ccc2c(c1)nc(CN1CCN(C(C)=O)CC1)n2C	.	.	-2.4	-1.7	1.3	1466
COC(=O)c1cccc(NC(=O)/C=C/c2ccc([N+](=O)[O-])cc2)c1	2126*	1916	0.1	8.3	-0.7	1720
Cc1ccc(-c2[nH]c3ccccc3c2SCCNC(=O)c2ccc(S(=O)(=O)N3CCOCC3)cc2)cc1	2709*	3343*	9.7	6.0	8.4	2560*
CCn1c(=O)cc(SCC(=O)NCc2ccc(C)o2)c2ccccc21	.	.	4.9	10.9	10.1	1550
CCOCC(=O)Nc1ccc([N+](=O)[O-])cc1C	1537	1621	2.0	-4.1	-5.7	1531
CC(=O)N(C)C1(c2nnnn2CCOC(=O)Nc2cccc3ccccc23)CCCC1	.	.	10.3	1.5	-0.1	1410
Cc1cc(N/N=C/c2ccc([N+](=O)[O-])o2)nc2ccccc12	2083*	1831	8.7	11.4	9.9	1789
CSc1cccc(NC(=O)CN2C(=O)c3ccccc3S2(=O)=O)c1	.	.	21.0	0.0	21.8*	1521
COc1ccccc1C(=O)N1c2ccccc2Sc2ccccc21	1597	1706	3.0	-2.5	-0.7	1478
CC(C)CC1=NN(C(=O)c2ccncc2)C(O)(C(F)(F)F)C1 (configuration not stated)	1862	1961	2.6	6.2	7.2	1615
COc1ccc(C(=O)NCc2nnc(SCC(=O)N3CCCc4ccccc43)o2)cc1OC	1347	1725	0.1	-0.2	0.4	1495
S=c1[nH]nc(Cc2cccc3ccccc23)o1	1601	1581	2.6	-7.7	-6.6	1336
O=C(COC(=O)c1ccccc1NC(=O)c1ccco1)NC1CC1	1562	2082	-2.8	1.4	13.3	2060*
SMILES	SRC3 TRFRET art	SRC1 TRFRET art	PPARg SRC-3 ag	PPARg SRC-1 ag	PPARg SRC-2 ag	SRC2 TRFRET art
CCN(CC(=O)NC(C)(C)C)C(=O)c1ccc2c(c1)S(=O)(=O)c1ccccc1C2=O	1679	2000	-0.9	6.8	1.6	1626
OC1(c2ccc(Cl)cc2)CN(c2ccccc2)C2=[N+]1CCS2 (configuration not stated)	1793	1791	5.0	7.9	5.7	1612
Cc1c(C(=O)Nc2c(F)cccc2F)sc2ncnc(N3CCN(c4ccccc4)CC3)c12	2183*	2137	3.4	3.7	5.3	1813
O=[N+]([O-])c1ccc(NC(=S)N2CCc3ccccc3C2)cc1	1385	1921	-4.6	-0.4	-2.6	1358
Cc1[nH]c(=S)c(C#N)c2c1CCCC2	1735	1916	8.6	5.1	-1.7	1539
COC(=O)Cc1c(C)c2ccc(OC(=O)c3ccccc3)cc2oc1=O	.	.	1.0	4.0	9.7	1583
COc1ccc(NS(=O)(=O)c2cccc(NC(=O)CCS(=O)(=O)c3ccccc3)c2)cc1	1773	1861	6.5	0.7	-0.8	1618
CCOc1ccc(C(=O)Nc2cnn(Cc3ccc(Cl)c(Cl)c3)c2)cc1	.	.	20.6	2.8	2.1	1505
Nc1ccccc1S(=O)(=O)NC1=NCCCCC1	1476	1529	-1.5	-5.7	-9.0	1366
O=C(Nc1nc(-c2ccccc2)c(-c2ccccc2)o1)c1ccc(F)cc1	.	.	0.5	-2.2	6.1	1471
CCCCC(CC)Cn1c(N)c(C#N)c2nc3ccccc3nc21 (configuration not stated)	.	.	7.0	1.8	9.6	1503
CC(C)N=C1NN=C(c2ccc(Cl)c(Cl)c2)CS1	1379	1630	0.6	-1.2	-7.2	1677
CCCN(CCC)C(=O)Cn1c(=O)n(CCCCCC(=O)Nc2ccccc2)c(=O)c2sccc21	1683	1789	1.9	5.9	10.6	1650
C=CCN(CC=C)C(=S)NC(=O)Cc1cccc2ccccc12	1504	1784	2.8	0.4	-0.3	1558
CCCSc1nc(C)nc2c1c(=O)n(C)c(=O)n2C	.	.	-1.8	23.6*	-0.1	1545
CC(C)(C)c1[nH]nc2c1C(Cc1ccccc1)C(C#N)=C(N)O2 (configuration not stated)	.	.	-4.1	-4.7	-2.8	1645
COc1cccc(OCc2nc3c4cnn(-c5ccccc5)c4ncn3n2)c1	.	.	7.0	9.9	3.5	1589
Cc1ccccc1C(=O)Nc1ccc(C(=O)N/N=C/c2ccc(F)cc2)cc1	1961	1673	6.9	-4.3	7.8	1625
COc1ccccc1OC(=O)CCN1c2ccccc2Sc2ccccc21	2481*	1668	-1.6	-8.8	5.4	1756
O=C(O)/C=C/C(=O)Nc1ccc(NC(=O)c2ccccc2)c(Cl)c1	1710	1812	5.0	7.4	3.4	1704
COc1ccc(OC)c(-c2csc(NC(=O)c3ccc(OCC4CCCO4)cc3)n2)c1 (configuration not stated)	2496*	1767	-2.9	1.7	-2.1	1749
O=C(Cc1ccccc1[N+](=O)[O-])NCc1ccc2c(c1)OCO2	1639	2325*	12.4	12.4	3.9	1512
CCCCNC(=O)CSc1nc2ccccc2c(=O)n1Cc1ccc2c(c1)OCO2	.	.	18.2	2.6	190.0*	5232*
O=C(Cn1cnc([N+](=O)[O-])c1)Nc1cc(Oc2ccc(Cl)cc2Cl)cc([N+](=O)[O-])c1	.	.	7.8	-1.1	5.2	1474
CCOC(=O)C1=C(O)/C(=C/c2cccc(OC)c2O)N=C1C	2061*	2067	3.4	10.9	7.3	1738
CC(=O)Nc1ccc(NC(=O)/C=C/c2ccccc2)cc1	1660	2103	4.6	2.9	4.2	1730
COc1cccc(-c2ccc(C#N)c(SCC(=O)NCc3ccco3)n2)c1	1969	2097	9.5	15.8	5.6	1980*

Compound activity: PubChem, The Scripps Research Institute Molecular Screening Center
